In PubChem BioAssay (NCATS):
Inconclusive results are not listed. Activity calls are given as the source filed them. Calls come from the whole dose curve; as a rule, active = well fitted inhibition curve with a large enough effect; inconclusive = small, poorly fitted or top-dose-only effect, or effect the other way; inactive = flat fitted curve, though single readings scatter.

biological target: ATP-dependent 6-phosphofructokinase (Trypanosoma brucei brucei) (UniProt O15648); assay: qHTS Assay to Find Inhibitors of T. brucei phosphofructokinase: hit validation (AID 492961);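 note: luminescence reports ADP formed as PFK phosphorylates fructose-6-phosphate with ATP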; conditions: T. brucei PFK, ADP-Glo luminescence; series mostly up to 51.4 µM
Summary of the method: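 Measures ADP output of PFK (1.25 nM) at 0.1 mM ATP, 0.5 mM F6P, pH 8.0 TEA buffer with 5 mM MgCl2. No-enzyme wells define full inhibition; uninhibited enzyme wells define zero.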

Sequence of ATP-dependent 6-phosphofructokinase (Trypanosoma brucei brucei) (O15648 whole entry, looked up): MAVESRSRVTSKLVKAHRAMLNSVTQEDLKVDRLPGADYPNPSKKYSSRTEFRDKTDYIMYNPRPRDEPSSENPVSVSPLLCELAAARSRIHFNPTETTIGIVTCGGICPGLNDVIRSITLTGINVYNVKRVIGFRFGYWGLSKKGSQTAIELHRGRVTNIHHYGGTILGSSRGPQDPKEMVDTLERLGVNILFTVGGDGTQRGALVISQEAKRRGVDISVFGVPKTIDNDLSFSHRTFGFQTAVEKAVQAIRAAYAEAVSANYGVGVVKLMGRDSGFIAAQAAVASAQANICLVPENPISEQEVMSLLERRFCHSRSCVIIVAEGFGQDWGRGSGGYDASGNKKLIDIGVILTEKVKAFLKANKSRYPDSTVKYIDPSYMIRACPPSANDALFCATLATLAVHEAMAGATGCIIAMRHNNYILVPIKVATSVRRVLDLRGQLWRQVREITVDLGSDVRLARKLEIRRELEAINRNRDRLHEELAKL

Q: For `Cc1nc2ccccc2n1Cc1ccc(Cl)cc1`, which outcome is on record?
A: Its outcome is “inactive”.

Q: For `Cc1ccc(O)c(-n2nc3ccccc3n2)c1`, which outcome is on record?
A: Its outcome is “inactive”.

Q: With `O=C(OCc1ccccc1)c1ccccc1` as the compound, how does the outcome read?
A: Its outcome is “inactive”.

Q: Which outcome does the source give for `CCCCCCCCCCCCCCCC(=O)OC(C)C` here?
A: Its outcome is “inactive”.

Q: Which outcome does the source give for `CCCOC(=O)c1ccc(O)cc1` here?
A: The outcome was “inactive”.

Q: Which outcome does the source give for `COc1cc2c3cc1Oc1cc(ccc1O)C[C@@H]1c4c(cc(OC)c(O)c4Oc4ccc(cc4)C[C@@H]3N(C)CC2)CC[N+]1(C)C` here?
A: Its outcome is “inactive”.

Q: For `CCOC(=O)c1ccccc1O`, which outcome is on record?
A: Its outcome is “inactive”.

Q: `CCCC(=O)OC[C@@H](OC(=O)CCC)[C@@H](OC(=O)CCC)[C@H](Cn1c2nc(=O)[nH]c(=O)c-2nc2cc(C)c(C)cc21)OC(=O)CCC` was tested. Which outcome did it give?
A: Its outcome is “inactive”.

Q: For `CCCCCCCCCCCC(=O)[O][Sn]([CH2]CCC)([CH2]CCC)[O]C(=O)CCCCCCCCCCC`, which outcome is on record?
A: The outcome was “inactive”.

Q: `O=C(/C=C/c1ccccc1)NCCO` was tested. Which outcome did it give?
A: The outcome was “inactive”.

Q: How did the outcome turn out when `O=C(O)COc1ccc(C(=O)c2cccs2)c(Cl)c1Cl` was run?
A: The outcome was “inactive”.

Q: With `Cc1[nH]cnc1CN1CCc2c(c3ccccc3n2C)C1=O` as the compound, how does the outcome read?
A: Its outcome is “inactive”.

Q: With `COc1ccc(-c2cc(=S)ss2)cc1` as the compound, how does the outcome read?
A: The outcome was “inactive”.

Q: `C=CCCCCCCCCC(=O)O` was tested. Which outcome did it give?
A: The outcome was “inactive”.

Q: Which outcome does the source give for `C=C(Nc1ccc(OCC)cc1)Nc1ccc(OCC)cc1` here?
A: The outcome was “inactive”.

Q: For `CCCCCCCCCCCCCCCCCC(=O)O`, which outcome is on record?
A: The outcome was “inactive”.

Q: `O=C(O)[C@H](O)[C@@H](O)[C@H](O)[C@H](O)CO` was tested. Which outcome did it give?
A: The outcome was “inactive”.

Q: How did the outcome turn out when `NC(=O)C(c1ccccc1)(c1ccccc1)[C@@H]1CCN(CCc2ccc3c(c2)CCO3)C1` was run?
A: The outcome was “inactive”.

Q: Which outcome does the source give for `CC1(C)C[C@@H]1C(=O)N/C(=C\CCCCSC[C@H](N)C(=O)O)C(=O)O` here?
A: Its outcome is “inactive”.

Q: `c1ccc2sc(SSc3nc4ccccc4s3)nc2c1` was tested. Which outcome did it give?
A: Its outcome is “inactive”.

Q: For `COC(=O)C1=C(C)NC(C)=C(C(=O)OCC(C)C)C1c1ccccc1[N+](=O)[O-]` (configuration not stated), which outcome is on record?
A: Its outcome is “inactive”.

Q: With `c1ccc2sc(SN3CCOCC3)nc2c1` as the compound, how does the outcome read?
A: Its outcome is “inactive”.
